Measured values taken from the supplement of paper PMC10127200.
Where a name gives a salt, the structure may show the parent alone.

Tests used:
Assay in all cases: Euclidean distance of Cell Painting phenotypic profile (signed KS, 77 features) to DMSO centroid (dimensionless distance); 5 or 10 uM (library dependent); higher = stronger phenotypic change vs DMSO (phenoactivity)
Conditions in all cases: 48 h
786-O = tested on: 786-O
Outline: (§1)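 Phenoactivity is computed as Euclidean distance to the median vehicle profile. The profiles, drawn from 77 Harmony features scored as signed Kolmogorov-Smirnov statistics versus same-plate vehicle wells, were corrected for plate position, correlation-weighted and replicate-averaged at the top dose. Stained cells were imaged confocally at 20X (9 fields/well) after 48 h with library compounds at 10 or 5 uM, 0.1% DMSO final, in five cancer lines and a healthy fibroblast line.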

A549 = tested on: A549
Outline: as §1

DU145 = tested on: DU145
Outline: as §1

FB = tested on: FB
Outline: as §1

HEPG2 = tested on: HEPG2
Outline: as §1

OVCAR4 = tested on: OVCAR4
Outline: as §1

SMILES	Euclidean distance (786-O)	Euclidean distance (A549)	Euclidean distance (DU145)	Euclidean distance (FB)	Euclidean distance (HEPG2)	Euclidean distance (OVCAR4)
CN(C)C1CCN(C(=O)c2ccc(NC(=O)Nc3ccc(-c4nc(N5CCOCC5)nc(N5CCOCC5)n4)cc3)cc2)CC1	3.29	3.49	1.98	4.95	2.04	3.62
CC(C)(c1ccc(O)cc1)c1ccc(O)cc1 [Bisphenol A]	0.955	1.21	0.773	0.78	0.694	0.934
O=C(NCc1ccccc1)c1csc(Nc2ccncn2)n1 [Thiazovivin]	1.92	1.18	2.87	2.01	1.84	1.6
CCOC(=O)[C@H](CCc1ccccc1)N[C@@H](C)C(=O)N1[C@H](C(=O)O)C[C@H]2CCCC[C@@H]21 [Trandolapril]	1.34	0.478	0.864	0.819	0.562	0.99
CC[C@@H]1C(=O)N(C)c2cnc(Nc3ccc(C(=O)NC4CCN(C)CC4)cc3OC)nc2N1C1CCCC1	3.46	3.75	3.25	3.72	2.48	3.25
C#CCN(C)CCCOc1ccc(Cl)cc1Cl [Clorgyline HCl]	0.821	0.714	0.727	1.14	0.806	0.745
Cc1c(S(=O)(=O)O)oc2c1C(=O)C(=O)c1c-2ccc2c1CCCC2(C)C [Tanshinone IIA sulfonate (sodium)]	0.814	0.633	1.71	1.05	0.728	1.24
CN[C@H]1CC[C@@H](c2ccc(Cl)c(Cl)c2)c2ccccc21 [Sertraline HCl]	2.46	2.13	1.74	2.83	4.1	2.02
Nc1nc(=O)c2nc(CNc3ccc(C(=O)N[C@@H](CCC(=O)O)C(=O)O)cc3)cnc2[nH]1 [Folic acid]	1.19	0.776	0.987	0.817	0.743	1.25
Nc1ccc2cc3ccc(N)cc3nc2c1 [Proflavine]	3.98	3.75	4	4.15	4.17	4.45
CCCCC1OC(=O)c2ccccc21 (stereo not drawn) [3-n-Butylphathlide]	1.36	0.948	0.834	1.38	0.575	1.15
CC1=C(/C=C/C(C)=C/C=C/C(C)=C/CO)C(C)(C)CCC1 [Vitamin A]	0.784	1.06	0.821	1.61	0.745	1.33
Cc1ccc(Sc2cncc3sc(C(N)=O)cc23)cc1	1.1	1.05	0.78	1.61	1.24	0.995
